# From PubChem BioAssay AID624331 (National Center for Advancing Translational Sciences (NCATS), 2012)
# Records with an inconclusive call do not appear. Unmarked numbers belong to inactive results. Activity calls are given as the source filed them. The call rests on the fitted dose curve; in most records, active means well fitted activation curve with a large enough effect; inconclusive means small, poorly fitted or top-dose-only effect; inactive means no such curve, though single readings can be large or run the other way.
# Test: qHTS assay for re-activators of p53 using a Luc reporter: Hit Validation with no p53 Expressed; on activity change, positive = activation: 0% is about no effect
# Conditions: p53-null cells, luciferase reporter counter-screen; series mostly up to 46.1 µM; activity change, positive = activation: at the top concentration
# In short: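 Without p53 expression, cells (1000/well, Opti-MEM + 10% FBS) were exposed 24 h at 37 deg C to compounds in a 1:5 series from 10 mM stock (top 46.1 µM in well). Luminescent signal read 10 min after Amplite addition; actives flag unspecific activation.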
# Potency means the concentration at half of the fitted maximal effect.
SMILES,"activity change, positive = activation [%]",Potency
COc1ccccc1NC(CC(=O)c1ccccc1)C(=O)OCC(=O)c1ccc(C)c(C)c1 (centres undefined),61.6,
Cc1ccc(S(=O)(=O)NCCOc2nc(N(C)C)nc(N3CCOCC3)n2)cc1,3.19,
CC(=O)c1c(C)[nH]c(C(=O)OCC(=O)c2ccc(C)s2)c1C,-28.2,
O=C(Nc1nnc(-c2ccccc2F)s1)C1CCN(S(=O)(=O)c2ccc(Cl)cc2)CC1,-11.9,
O=C(NNC(=O)c1cccnc1SCc1cccc([N+](=O)[O-])c1)c1ccccn1,-3.99,
C/C(=N\NC(=S)NC(C)C)c1ccc(Cl)s1,-31.2,
CCCCOC(=O)c1ccc(NC(=O)CSc2nncn2C)cc1,-14.1,
S=c1[nH]nc(-c2ccco2)n1Cc1ccccc1,37.8,
CCOC(=O)N/N=C\c1ccc(C)s1,10.1,
CC(=O)/C=C(\C)Nc1ccc(-c2cnc(-c3ccccc3)o2)cc1,2.82,
Clc1ccc(-c2nnc(SCc3ccon3)o2)c(Cl)c1,,1.84 µM (active)
Cc1ccc(-c2nnc(N(C)C(=O)C3CCCO3)s2)cn1 (centres undefined),5.59,
Clc1ccc(Nc2nc(-c3cccs3)cs2)nc1,32.8,
c1ccc(-c2cn3nc(-c4ccccc4)cnc3n2)cc1,50.2,
COCCSc1ccccc1C(=O)Nc1cc(C)ccn1,21.8,
COc1ccc(NC(=O)CN(C)CC(=O)Nc2ccccc2SC)cc1,-37.7,
Cc1occc1C(=O)NN=C1C2CC3CC(C2)CC1C3,-3.28,
CCC(C)C(=O)N1CCc2cc(-c3csc(N)n3)ccc21 (centres undefined),31.1,
O=C(N/N=C/c1sc(=O)[nH]c1-[n+]1ccc2ccccc2c1)c1ccccc1[O-],-12.2,
COc1cccc(C2(c3cccc(OC)c3)CC2C(=O)Nc2cccc3ccccc23)c1 (centres undefined),-32.5,

SMILES,"activity change, positive = activation [%]",Potency
CC1CCN(C(=O)c2cc(-c3ccccc3O)on2)CC1,113,
COc1ccc(-c2nsc3c(N4CCCC4)ncnc23)cc1,-13.9,
CCCCCCC1CC(/C(C)=N\NC(N)=O)OC1=O (centres undefined),-7.06,
O=C1NC(c2ccc(Br)cc2)=N/C1=C/c1ccco1,14.3,
COc1ccc2oc(C(=O)Nc3nnc(C)s3)c(C)c2c1,82.1,
Cc1ccc(NC(=O)CCN2C(=O)c3cccc([N+](=O)[O-])c3C2=O)c(Br)c1,5.27,
C/C(=C\C(=O)c1ccccc1)Nc1ccc2c(c1)OCO2,51.4,
CCN(CC)C(=O)CSC(=Nc1ccccc1F)NC#N,23,
CCCCC(=O)Nc1cccc(NC(=S)NC(=O)Cc2ccccc2)c1,23,
Cc1cc(C(=O)NC2CCCCC2)c(C)n1-c1ccc(F)cc1,27.4,
Cc1cc(-n2c(C)cc(C(=O)COc3cc(F)ccc3[N+](=O)[O-])c2C)no1,-15.7,
NC(=O)c1cc2ccc(O)cc2oc1=Nc1ccccc1,0.331,
Cc1ccc(C(=O)OCC(=O)NCC2COc3ccccc3O2)cc1 (centres undefined),6.53,
COc1cc(NC(=O)CN2CCCCC2)c(C)cc1[N+](=O)[O-],26.6,
COc1ccc(N2COC3c4cccc5cccc(c45)C32)cc1 (centres undefined),472,
COc1ccc2cc3c(N)nn(C(=O)c4ccc(Cl)c([N+](=O)[O-])c4)c3nc2c1,-33.9,
Cc1ccc(-c2nnc(SCC(=O)Nc3ccccc3F)o2)cc1,-77.1,
Cc1ccc(C)c(/C=C/C(=O)c2ccccc(=O)c2O)c1,7.8,
Clc1ccc(OCc2nc(-c3ccccn3)n[nH]2)cc1,7.13,
